High-throughput results: PubChem, several laboratories
sEH inh: inhibitors of human soluble epoxide hydrolase; P34913; inhibition, % at 2 µM; hit rate 0.34% among 91,000; recombinant human sEH enzymatic activity assay; in the data active = inhibition above about 80%
CYP2C19 inhib: blocks human cytochrome P450 2C19; P33261; CYP2C19 Supersomes, luciferin-H EGE luminescence, 30 min; inhibition, % at 5 µM; hit rate 21% among 96,000; AID 778;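 active = CYP2C19 inhibition above a set limit at 5 µM in the primary screen, cut at about 50% in these data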
Target sequence (P33261 whole entry, looked up): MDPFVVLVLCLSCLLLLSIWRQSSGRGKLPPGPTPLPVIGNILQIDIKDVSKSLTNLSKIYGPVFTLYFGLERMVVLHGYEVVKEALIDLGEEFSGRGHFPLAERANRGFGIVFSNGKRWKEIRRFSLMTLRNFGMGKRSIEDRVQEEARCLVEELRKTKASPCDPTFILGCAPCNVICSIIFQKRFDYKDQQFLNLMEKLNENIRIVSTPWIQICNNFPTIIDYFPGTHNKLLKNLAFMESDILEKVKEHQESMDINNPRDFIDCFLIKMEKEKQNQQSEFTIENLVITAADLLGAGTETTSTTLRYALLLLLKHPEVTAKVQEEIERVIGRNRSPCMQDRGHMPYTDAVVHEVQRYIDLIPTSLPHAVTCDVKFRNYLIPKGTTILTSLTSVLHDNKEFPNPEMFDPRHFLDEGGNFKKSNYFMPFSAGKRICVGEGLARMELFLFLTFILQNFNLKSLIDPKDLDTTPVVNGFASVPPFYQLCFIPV
CYP2C9 inh: human CYP2C9 inhibition | hit rate 20% among 96,000 | CYP2C9 Supersomes, luciferin-H conversion, luminescence | inhibition, % at 5 µM;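 active = blocking of liver enzyme CYP2C9 beyond about 50% at 5 µM, limit read from the data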
CYP2C9 act: activators of human CYP2C9. P11712. activation factor at 5 µM. hit rate 1.4% among 96,000. recombinant CYP2C9, luciferin-H conversion, luminescence; stronger effect = higher value; factor 1 = untreated enzyme, 0 = blocked;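 active = activation factor of 2 or more for CYP2C9 at a 5 µM dose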
sEH activator: increases human soluble epoxide hydrolase activity; activation, % at 2 µM; hit rate 0.04% among 91,000; purified human sEH enzymatic activity, activator screen; in the data active = activation above about 37%
CYP2C19 activ: cytochrome P450 2C19 (human) activation. P33261. recombinant CYP2C19, luciferin-H EGE luminescence; stronger effect = higher value; 0 = fully inhibited enzyme, 1 = untreated enzyme. activation factor at 5 µM. 96,000 tested, under 10 active. AID 1025;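 active = activation factor of at least 2 at 5 µM in the primary screen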
Hits are given with their value; n = inactive; x = no result shown. Sampled rows, rich in hits. Any-hit rate of the full collection: about 27%.

SMILES | sEH inh | CYP2C19 inhib | CYP2C9 inh | CYP2C9 act | sEH activator | CYP2C19 activ
CC(=O)c1ccccc1NS(=O)(=O)c1c(C)nn(-c2ccccc2)c1C | n | 99 | 51 | n | n | n
Cc1ccc2cc(CN(CCCO)S(=O)(=O)c3cccc4nsnc34)c(=O)[nH]c2c1C | n | n | 100.4 | n | n | n
Nc1nc(Cn2nnc(-c3ccccc3Cl)n2)nc(N2CCOCC2)n1 | x | 55 | n | n | x | n
CC1=NOC(=O)/C1=C\c1ccc(-c2ccc(Cl)cc2Cl)o1 | n | n | n | n | n | n
CCN(CC)CCNc1nc(-c2ccccc2)nnc1C(F)(F)F | n | n | n | n | n | n
Cc1sc2nc(SCC(=O)NCc3cccs3)[nH]c(=O)c2c1C | n | n | 66.8 | n | n | n
Cc1cc(C)n2c(Br)c(CSc3nc4ccccc4o3)nc2n1 | n | n | n | n | n | n
C/C(Cl)=C/CSc1nn2c(=O)c3ccccc3nc2s1 | n | 74.4 | 81.9 | n | n | n
O=C(OCCN1CCN(c2ncc(C(F)(F)F)cc2Cl)CC1)c1ccc(Cl)cc1 | n | n | 67 | n | n | n
COc1cccc(Nc2nc(-c3sc(NC(=O)CC(C)C)nc3C)cs2)c1 | n | 84 | 86 | n | n | n
CN(CC(CC(=O)Nc1nncs1)c1ccccc1)S(=O)(=O)c1ccccc1 (configuration not stated) | n | 89.8 | 54.1 | n | n | n
COc1ccccc1CN(Cc1cc2c(C)ccc(C)c2[nH]c1=O)Cc1nnnn1Cc1ccco1 | n | 60 | 80 | n | n | n
O=S(=O)(c1cccc(-c2csc(-c3ccccc3)n2)c1)N1CCOCC1 | n | n | 61.2 | n | n | n
C=C(C)CN(CC)C(=O)CSc1nc2ncc(Cl)cc2[nH]1 | n | 92 | n | n | n | n
NC(=O)c1ccc[n+](CC(=O)OCCC23CC4CC(CC(C4)C2)C3)c1 | n | n | n | n | n | n
COc1ccc(OC)c(NC(=O)C23CCC(C)(C(=O)C2)C3(C)C)c1 (configuration not stated) | n | n | n | 2.3 | n | n
Cc1cc(CN2CCN(CCC#N)CC2)c(O)c(C2(C)CCCCC2)c1 | n | n | n | n | n | n
COc1cc(OC)cc(C(=O)N/N=C/c2ccc(OC)c(COc3ccc4ccccc4c3)c2)c1 | n | n | n | n | n | n
CCOC(=O)c1ccccc1NC(=O)CSc1ccccc1 | n | x | x | x | n | x
COc1ccccc1CNC(=O)COC(=O)c1ccc(NC(N)=O)cc1 | x | n | n | n | x | n
CCC(=O)c1ccc(OCC(=O)N2CCc3cc(OC)c(OC)cc3C2)cc1 | n | n | n | n | n | n
O=C(Nc1cc(Cl)ccc1O)c1snnc1-c1ccccc1 | n | 52 | 83 | n | n | n
O=C(c1ccncc1)c1ccc(N2CCN(C3CC(=O)N(Cc4ccccc4)C3=O)CC2)cc1 (configuration not stated) | n | 86 | 60 | n | n | n
CC1=C(C(=O)Nc2ccc([N+](=O)[O-])cc2)C(c2cccc(C(F)(F)F)c2)NC(=S)N1c1ccccc1 (configuration not stated) | n | n | 89.2 | n | n | n
CCOC(=O)CN1C(=O)C(Sc2n[nH]c(-c3ccccc3)n2)CCc2ccccc21 (configuration not stated) | n | 89 | 93 | n | n | n
SMILES | sEH inh | CYP2C19 inhib | CYP2C9 inh | CYP2C9 act | sEH activator | CYP2C19 activ
CS(=O)(=O)Nc1ccc(C(=O)NC2CC3CCC2C3)cc1 (configuration not stated) | n | n | n | n | n | n
CCNCCNC(=O)c1c(O)c2ccccc2n(CC)c1=O | x | n | n | n | x | n
CCc1nc2ccc(C)cc2c(C(=O)Oc2cccc3cccnc23)c1C | n | n | 51 | n | n | n
CCCc1cc(=O)[nH]c(SCC(=O)N(CC)C2CCS(=O)(=O)C2)n1 (configuration not stated) | n | n | n | n | n | n
CCCn1ncc(OC)c(Cl)c1=O | n | n | n | n | n | n
Oc1ccc(Cl)cc1-c1cc(-c2ccco2)[nH]n1 | x | n | n | n | x | n
CCCc1nnc(NC(=O)c2c(O)c3cccc4c3n(c2=O)CCC4)s1 | x | n | n | n | x | n
N=c1sccn1CC(=O)NCCc1ccc(Cl)cc1 | n | n | n | n | n | n
COC(=O)c1ccc2c(c1)C(C)(C)C(/C=C/c1ccc(O)cc1)=[N+]2C | n | 95 | 99 | n | n | n
O=C(NCc1ccc2c(c1)OCO2)C(c1ccco1)N(C(=O)c1csnn1)c1ccccc1 (configuration not stated) | n | 75 | n | n | n | n
CCOc1ccc2nc(NC(=O)C3CCN(c4cnccn4)CC3)sc2c1 | n | n | n | n | n | n
O=C1c2ccccc2C(=O)N1CCCc1nc(-c2ccccn2)no1 | n | n | n | n | n | n
Cc1ccc(OCC(=O)Nc2ccc(S(=O)(=O)Nc3onc(C)c3C)cc2)cc1 | x | n | n | n | x | n
Cc1ccccc1NC(=O)C1CCCN(S(=O)(=O)c2cccc3cccnc23)C1 (configuration not stated) | n | n | n | n | n | n
CC1=C(C(=O)OC(C)C)C(c2ccc(Br)s2)NC(=O)N1 (configuration not stated) | n | 82 | n | n | n | n
CCOc1ccc(-n2nc3c(-n4ncc(C#N)c4N)nnc(C)c3c2C)cc1 | n | x | x | x | n | x
Cc1ccccc1N1CCN(CCCN2C(=O)CC(=C(c3ccccc3)c3ccccc3)C2=O)CC1 | n | 73 | 50 | n | n | n
O=C1c2ccccc2C(=O)N1SC1CCCCC1 | n | n | 82 | n | n | n
CC(C)Nc1nc(NC(C)(C)C)nc(Oc2ccc(=O)n(-c3ccccc3)n2)n1 | n | n | n | n | n | n
CN(Cc1cccs1)C(=O)CSc1nnnn1C | n | n | n | n | n | n
COc1ccc(/C(C)=N/NC(=O)c2nc(C)cc(C)n2)cc1 | n | n | n | 2.3 | n | n
COc1cc(OC)c(C2=NOC(C(=O)O)C2)cc1Cl (configuration not stated) | n | n | n | n | n | n
Cn1c(=O)c2c(ncn2CC(=O)Nc2nc3ccc(F)cc3s2)n(C)c1=O | n | n | 59 | n | n | n
O=C(OC1CCOC1=O)c1cc(-c2ccc(Br)cc2)nc2ccccc12 (configuration not stated) | n | n | 51.5 | n | n | n
Brc1ccc(-c2nc(-c3ccccn3)no2)o1 | n | 61.6 | n | n | n | n
CC1(C)NC(=O)NC2(C)NC(=O)NC(C)(C)C12 (configuration not stated) | n | n | n | n | n | n
COc1ccc(Cl)cc1S(=O)(=O)N1CCN(C(=O)COc2ccccc2)CC1 | n | 61.8 | n | n | n | n
